MgrA-DNA mod = alters Staphylococcus aureus MgrA binding to DNA; 84,000 tested, 0.13% active; fluorescence polarization; inhibition, % (test concentration not listed); AID 602314; in the data active means inhibition above about 30%, passing the limit was not always enough;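 further: higher means less MgrA bound to DNA so lower polarization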
Numbers stand for hits; n = inactive. The sample as a whole holds a higher share of hits than the screen did.

SMILES	MgrA-DNA mod
COC(=O)N1c2ccccc2C=CC1C#N (centres undefined)	n
O=P(CCN1CCOCC1)(c1ccccc1)c1ccccc1	n
N#Cc1c(C(F)(F)F)cc(-c2cccs2)[nH]c1=O	n
CCOC(=O)[C@@H]1Nc2ccc(C(=O)O)cc2[C@@H]2C=CC[C@H]12	70.7
CN1C(=O)/C(=C/c2ccc(SCc3ccccc3)o2)SC1=S	n
Nc1cc[n+](CC(O)CO)cc1 (centres undefined)	56
Cc1c(=O)n(OCc2ccc(Cl)cc2)c2ccccc2[n+]1[O-]	n
N#Cc1c(-c2ccco2)cc(-c2ccccc2)[nH]c1=O	n
COc1nc(N(C)C)nc(N2CC(=O)N(c3ccccc3)C2=N)n1	n
N#CCc1ccc(NC(=O)CCC(=O)O)cc1	n
Cc1ccc(CNC(=O)Cn2c3ccc(C)cc3c3nc4n(c(=O)c32)CCS4)cc1	n
O=[N+]([O-])c1ccc(Sc2ccc(F)cc2)c2nonc12	n
N#CC1(C#N)[C@H](c2ccoc2)[C@@H](C(=O)Oc2ccccc2)N2c3ccccc3C=C[C@@H]21	n
CCOC(=O)c1c(NC(=O)c2ccc(Cl)cc2Cl)sc(C(=O)Nc2ccccc2F)c1C	n
N#C/C(=C/c1ccc(-c2cccc(C(F)(F)F)c2)o1)c1cccc(F)c1	n
Nc1ccc(C(O)C(O)CO)cc1 (centres undefined)	n
Cc1cc(=O)oc2cc(NC(=S)NCc3cc(C)n(C)n3)ccc12	n
CC(C)c1ccc(C2C(C#N)=C(N)C(C#N)(C#N)C3=CCN(C)CC32)cc1 (centres undefined)	n
CCN1C(=O)CC(c2ccc(OC)cc2)Sc2ccccc21 (centres undefined)	n
N#Cc1c(-c2ccco2)cc(-c2ccco2)[nH]c1=O	56
O=c1c2ccccc2c2ccccc2c(=O)n1Cc1cccnc1	n
CCn1c(SCC(=O)c2ccccc2)nnc1-c1ccco1	n
Cc1cccc(NC(=O)NC2CC3CCCC(C2)N3CC(C)C)c1 (centres undefined)	n
COc1ccc(N(C)C(=S)Nc2ccc3nc(-c4ccco4)c(-c4ccco4)nc3c2)cc1	60
CN1C(=O)/C(=c2/[nH][nH]c(=O)/c2=C\C=C\c2ccccc2)C(=O)c2ccccc21	55.7
SMILES	MgrA-DNA mod
O=C(/C=C/c1ccco1)/C=C/c1ccco1	98
COc1cccc(NC(=S)Nc2ccc(N(C)C)cc2)c1	n
Cc1ccc(NC(=S)Nc2ccc3nc(-c4ccco4)c(-c4ccco4)nc3c2)cc1	80
CC1CN(C2=NC(=O)/C(=C/c3ccccc3)S2)CC(C)O1 (centres undefined)	n
O=C(/C=N/O)Nc1ccccc1Cl	n
N#Cc1ccc(N2C(=O)CSC(c3ccccc3)C2=O)cc1 (centres undefined)	n
CCOc1ccc(C=C2C(=O)OC(c3ccccc3)OC2=O)cc1 (centres undefined)	n
CC(C)(O)C1Cc2cc(/C=C/C(=O)O)c(O)cc2O1 (centres undefined)	n
COc1cc(OC)nc(N)n1	n
CC1(C)CC(=O)C2=C(C1)OC(c1cccs1)C(C#N)=C2N (centres undefined)	99
O=C(CCc1ccccc1)Nc1ccon1	n
COC(=O)COc1ccc(/C=C2\C(=O)NC(=S)N(c3ccccc3)C2=O)cc1OC	n
Cc1ccc(C(=O)Nc2nc3c(s2)CCCC3)cc1	n
O=C1NC(=O)N(c2ccccc2)C(=O)/C1=C\c1ccc(C(=O)O)cc1	n
O=C(Nc1ccc2[nH]c(=O)[nH]c2c1)c1cc2ccccc2o1	n
CCOc1cccc(=O)c2c(C)n(-c3ccc(OC)cc3)c(C)c12	n
CN1CCCc2cc(/C=C3\CCC(C4CCCC4)C3=O)ccc21 (centres undefined)	n
CSc1nn(-c2ccccc2)cc1C#N	n
O=S(=O)(c1ccc2c(c1)OCCO2)N1CCCCC1c1cccnc1 (centres undefined)	58
CNC(=S)NN=C1CCCC1	n
CCC(=O)c1cc(C)ccc1O	n
O=C(OCCN1C(=O)c2cccc3c(N4CCOCC4)ccc(c23)C1=O)c1ccc(S(=O)(=O)N2CCCCC2)cc1	n
S=C(NCc1ccco1)Nc1ccc2nc(-c3ccccn3)c(-c3ccccn3)nc2c1	n
Cc1ccc(-c2nn(-c3ccccc3)cc2/C=C2\SC(=S)N(CCCC(=O)O)C2=O)cc1	99
COC(=O)C1=C(C)N(c2ccc(N(C)C)cc2)C(C)=C(C(=O)OC)C1c1ccccc1	n
SMILES	MgrA-DNA mod
O=C(O)CC(c1ccsc1)n1cccc1 (centres undefined)	n
CC1=NN(c2ccc(Cl)c(C(=O)O)c2)C(=O)/C1=C\c1ccc(-c2ccccc2C(=O)O)o1	n
COc1ccc(NC(=O)CSc2nc(-c3ccccc3)cc(=O)[nH]2)cc1	n
CCOC(=O)CCc1c(CC(=O)OCC)c[nH]c1/C=N/O	61
O=C(CSc1nc(-c2ccc(F)cc2)[nH]c1-c1ccccc1)NC1CCCC1	n
CC(C)c1ccc([C@@H]2Nc3ccc(C(=O)O)cc3[C@@H]3C=CC[C@@H]32)cc1	46.7
Cc1ccc(C)n1C(CC(=O)O)c1ccc(F)cc1 (centres undefined)	n
S=C(Nc1ccc(Cl)c(Cl)c1)NC1CCCC1	n
O=C(Nc1ccccc1Cl)c1cc2c(s1)-c1ccccc1S(=O)(=O)C2	n

Screens: PubChem BioAssay, ICCB-Longwood Screening Facility, Harvard Medical School
